# This is part of a sample that, as a whole, favours compounds with a hit. Of some 79,000 tested, about 15% had one in any assay. A number with no mark means an inactive call. Activity calls are given as the source filed them. Rule as the data show it: active = growth inhibition above about 70%; inactive = the rest. Where a SMILES comes first, the peptide text is derived from it. [ ]: non-standard residue; d: D form. The star is where a group is joined. Hyp = O=C(O)[CH]1C[CH](O)CN1; Cbz = O=C(OCc1ccccc1)*
# Legend:
# [1] = NCI Yeast Anticancer Drug Screen. Data for the rad50 strain (AID 155);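 also: 0% = growth of vehicle-only cultures of the same strain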; details: S. cerevisiae rad50 strain growth inhibition; at 50.0 µM; active compounds read high
# Procedure, shortened: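 Inhibition values express reduced yeast growth in compound-treated cultures relative to vehicle-treated controls.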
# [2] = NCI Yeast Anticancer Drug Screen. Data for the mec2-1 strain (AID 157); details: S. cerevisiae mec2-1 strain, at 50.0 µM, active compounds read high
# Procedure, shortened: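 Yeast mec2-1 mutant treated with compound. Readout: growth inhibition vs vehicle controls.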
# [3] = NCI Yeast Anticancer Drug Screen. Data for the sgs1 mgt1 strain (AID 161);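 also: 0% = growth of cultures given vehicle only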; details: S. cerevisiae sgs1 mgt1 strain, at 50.0 µM, active compounds read high
# Procedure, shortened: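 Test agents were incubated with a DNA-repair-mutant yeast strain. Growth was then read and compared against vehicle-treated controls.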
# [4] = NCI Yeast Anticancer Drug Screen. Data for the cln2 rad14 strain (AID 165);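 also: 0% = growth equal to vehicle treated cultures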; details: S. cerevisiae cln2 rad14 strain, at 50.0 µM, active compounds read high
# Procedure, shortened: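 cln2 rad14 yeast strain; compound exposure; growth inhibition read vs vehicle controls.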
# [5] = NCI Yeast Anticancer Drug Screen. Data for the bub3 strain (AID 167); details: S. cerevisiae bub3 mutant strain, at 50.0 µM, active compounds read high
# Procedure, shortened: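 Steps: expose the mutant yeast strain to compound; grow alongside vehicle-treated cultures; measure growth; express inhibition against the vehicle cultures.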
# [6] = NCI Yeast Anticancer Drug Screen. Data for the mlh1 rad18 strain (AID 175); details: S. cerevisiae mlh1 rad18 strain growth inhibition; at 50.0 µM; active compounds read high
# Procedure, shortened: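 Yeast w/ defined DNA-repair lesions; compound exposure; growth vs vehicle controls → % inhibition.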
Structure (SMILES),growth inhibition [1] [%],growth inhibition [2] [%],growth inhibition [3],growth inhibition [4],growth inhibition [5],growth inhibition [6]
CCOCCC12CCCCC1C/C(=N/OC(C)=O)c1ccccc12 (stereo not given),9.3,-5.95,-0.45%,1.2%,15.7%,35.8%
Cc1nc(-c2ccccc2)ncc1C(O)CN1CCCCC1 (stereo not given),-21.7,25.6,18.1%,-43.2%,20.5%,2.25%
NC(=O)N/N=C/c1c(Cl)cccc1Cl,15.9,17.2,1.4%,-10.7%,-27.6%,31.5%
CCNC1=C(Cl)C(=O)c2ccccc2C1=O,-11.9,-9.8,12.2%,-21.4%,8.7%,14.9%
Cc1ccc(N2C(=O)c3ccccc3NC2(C)CCl)cc1 (stereo not given),4.55,-9.25,10.9%,-3.7%,33.1%,1.3%
CC1(C)COC(C)(Cc2ccccc2)OC1,-5.9,3.55,-15.7%,-65.3%,-22.1%,-11.7%
CC(=O)c1ccc(OCc2ccccc2)cc1OCc1ccccc1,7,4.5,-9.8%,11.7%,4.8%,-18.6%
CCCCCCN1CCc2c(C)c(C#N)c3nc4ccccc4n3c21,-8.45,-8.05,-0.95%,10.9%,19.1%,21.8%
O=[N+]([O-])c1cccc(/C=N\NS(=O)(=O)c2ccc(Cl)cc2)c1O,-11.7,-13.3,-11.8%,-2.3%,-38.4%,-5.9%
CC(C)[Si](OC1=C(c2ccccc2)C(NC(=O)/C=C/c2ccc([N+](=O)[O-])cc2)CCC1)(C(C)C)C(C)C (stereo not given),19.2,4.15,-0.2%,-6.7%,-5.35%,29.9%
C=CCCc1cc(OC)ccc1C(=O)C(C)C,4.3,-17.8,-20.1%,-20.8%,0.2%,-12.6%
CCOC(=O)CC1NC(=O)CNC1=O (stereo not given),-9.2,2.1,5.3%,-5%,-1.65%,-13.2%
Cc1cc(N2CCCCC2)nc2ccc(Cc3ccc4nc(N5CCCCC5)cc(C)c4c3)cc12,48.7,-7.05,-27.9%,-16.4%,-47.4%,27.5%
COC(=O)C1Cc2cc(OC)c(OC)cc2C(c2ccc(OC)c(OC)c2)C1C(N)=O (stereo not given),-7.9,11.3,-8.3%,0.25%,-0.9%,-1.95%
Cc1ccc(S(=O)(=O)OCC2C(COS(=O)(=O)c3ccc(C)cc3)C3C=CC2C32CC2)cc1 (stereo not given),-5.5,-7.9,27.9%,77.7% (active),91% (active),5.25%
COc1ccc(C(O)c2ccccc2C(=O)Nc2ccccc2)cc1 (stereo not given),-4.95,-9.7,-18.2%,-21.9%,-3.35%,-3.9%
O=C(/C=C/c1cccc(O)c1)c1ccccc1,29.4,8.25,38.4%,59.8%,-5.6%,92% (active)
COc1ccc(C(=O)/C=C/c2ccc(OCC(=N)N)cc2)cc1,-31.1,-38.6,-18.8%,-27.4%,-15.8%,-23.6%
CCOC(=O)C(=O)c1c(C)[nH]c(C)c1C(=O)OCC,-2.15,-4.8,17.1%,-23.1%,7.3%,-9.1%
CCOC(=O)C(CO)NC(=O)C[NH-].CCOC(=O)C(CO)NC(=O)C[NH-].[Cl][Pt+2][Cl] (stereo not given),-12.5,-8.55,-17.4%,-34.4%,-3.5%,12.2%

Structure (SMILES),growth inhibition [1] [%],growth inhibition [2] [%],growth inhibition [3],growth inhibition [4],growth inhibition [5],growth inhibition [6]
Nc1nc(Cl)nc(Cl)c1N,-21.9,7.1,-17.3%,-23.4%,-8.95%,-2.95%
COS(=O)c1cc(Cl)cc(Cl)c1O (stereo not given),-0.6,4.55,-10.7%,-28.2%,-0.85%,2.25%
CCOCC(=O)NC1Cc2cc(OC)c(OC)cc2C1O (stereo not given),-29.8,-6.2,0.1%,-17.1%,2.15%,15.6%
NC(=O)CNC(=O)C1CC(O)CN1C(=O)C1CCCN1C(=O)OCc1ccccc1 (stereo not drawn) (Cbz-Pro-[Hyp]-Gly-NH2; configuration not given here),-3.9,1.1,1.55%,4.15%,9.45%,2.2%
ON(C=Nc1ccccc1)c1ccccc1,17,19.1,6.35%,-11.5%,-3.25%,7.05%
CCOC(=O)N(C)Cc1ccc(Cl)cc1,5.75,-1.1,1.25%,-26.2%,-11.8%,21.4%
O=C(Nc1ncnc2c1ncn2C1OC(COC(=O)c2ccccc2)C(OC(=O)c2ccccc2)C1OC(=O)c1ccccc1)c1ccccc1 (stereo not given),5.15,15.6,-1.25%,10.8%,4.05%,34.6%
CC(=O)c1cccc(NC(=O)/C(=N\NC(=S)NN)C2C(=O)Nc3ccccc3S2=O)c1 (stereo not given),-3.6,-42.4,-13.1%,-4.15%,-1.8%,-10.5%
CCOC(=O)c1ccc(OC(=O)Nc2ccccc2)cc1,-2.2,6,1.15%,-12.4%,-2.8%,-28.1%
COc1ccc2oc(=O)c(CC=C(C)C)c(O)c2c1C,23.8,13.9,-1.65%,-10.9%,-25.2%,-51%
CCOCC(Cl)C(OCC)OCC (stereo not given),0.45,6.5,-5.4%,-20.1%,2.85%,-1.1%
O=C(NC(Cc1cccnc1)C(=O)O)c1ccccc1 (stereo not given),2.85,11.4,8.55%,-16.4%,12.9%,7.65%
O=C1C[C@H]2CCCC[C@@H]2O1,2,3.55,26.5%,39.1%,-13.5%,-6%
Nc1nc(-c2cccc(S(=O)(=O)O)c2)c([N+](=O)[O-])c(=O)[nH]1,-10,-8.05,-15.7%,10.2%,-24.6%,17.6%
O=S(=O)(Nc1cc(Cl)c(NS(=O)(=O)c2ccccc2)c(S(=O)(=O)c2ccccc2)c1Cl)c1ccccc1,58.2,62.4,73.5% (active),71.8% (active),65.3%,65%
COc1ccc2ccccc2c1NC(C)=O,0.2,5.95,-0.7%,-21.8%,-1.6%,-10.5%
CCN(CC)C(=O)c1cccc2c1OCO2,-17.7,13.6,2.35%,0.25%,1.4%,-9.6%
COC(=O)c1c(C)cc(C)c(C(C)=O)c1O,-16.9,-14.8,0%,-18.7%,0.75%,-16.1%
O=c1cc(-c2ccccc2Cl)[nH]c2cc3c(cc12)OCO3,14.1,-26.3,21.9%,-6.95%,12.6%,-39.8%
CC1=C(O[Si](C(C)C)(C(C)C)C(C)C)C2CC1[C@@H]1C(=O)N(c3ccccc3)C(=O)[C@H]21 (stereo not given in full),-1.45,-10.8,-7.15%,5.5%,-15.6%,-15.1%
